The supplement of paper PMC12494721
Structures can show the parent of a compound that is named as a salt.

Experiments:
Settings in all cases: incubation time: 27 h, anaerobic, 37 °C;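 for the amine columns active = adjusted P below 0.05 in both replicates with a change the same way and a mean fold change under 0.8 or over 1.25; inactive = the rest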
[1] = system: Clostridium sporogenes DSM 1664; assay: growth (OD595) fold change vs plate DMSO controls (fold change (ratio)); higher = more growth
In short: (§1)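 After 27 h at 37 °C under anaerobic conditions, 96-well cultures in mGAM were shaken and read at 595 nm. The readings were blank-subtracted, corrected for compound background using 20 µM compound solutions in water, and converted to OD with a calibration factor of 5. Growth is defined as the fold change over the median of DMSO controls on each plate. Fold changes above 1.5 were set to NA, and each value is the mean of 2 biological replicates.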

[2] = system: Escherichia coli IAI1; assay: as above
In short: as §1

[3] = system: Klebsiella aerogenes DSM 30053; assay: as above
In short: as §1

[4] = system: Ruminococcus gnavus DSM 108212; assay: as above
In short: as §1

[5] = system: Klebsiella aerogenes DSM 30053; assay: fold change of Histamine concentration vs plate DMSO controls (fold change (ratio)); higher = more amine produced, active = hit call of the paper (significant change in both replicates, either direction)
In short: (§2)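 Amines were quantified by LC–triple-quadrupole MS in dynamic MRM mode against external calibration curves, with drift correction within each batch. The samples were whole anaerobic mGAM cultures of four gut bacterial strains, grown for 27 h at 37 °C in 80 µL wells and extracted with cold acetonitrile/methanol with 0.1% formic acid, then centrifuged. Values are reported as fold change over DMSO controls on the same plate. The mean of 2 biological replicates is given.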

[6] = system: Clostridium sporogenes DSM 1664; assay: fold change of Tryptamine concentration vs plate DMSO controls (fold change (ratio)); higher = more amine produced, active = hit call of the paper (significant change in both replicates, either direction)
In short: as §2

[7] = system: Ruminococcus gnavus DSM 108212; assay: as above
In short: as §2

[8] = system: Escherichia coli IAI1; assay: fold change of Putrescine concentration vs plate DMSO controls (fold change (ratio)); higher = more amine produced, active = hit call of the paper (significant change in both replicates, either direction)
In short: as §2

[9] = system: Klebsiella aerogenes DSM 30053; assay: as above
In short: as §2

[10] = system: Escherichia coli IAI1; assay: fold change of Cadaverine concentration vs plate DMSO controls (fold change (ratio)); higher = more amine produced, active = hit call of the paper (significant change in both replicates, either direction)
In short: as §2

[11] = system: Klebsiella aerogenes DSM 30053; assay: as above
In short: as §2

[12] = system: Ruminococcus gnavus DSM 108212; assay: fold change of 2-Phenylethylamine concentration vs plate DMSO controls (fold change (ratio)); higher = more amine produced, active = hit call of the paper (significant change in both replicates, either direction)
In short: as §2

Row | SMILES | growth [1] | growth [2] | growth [3] | growth [4] | fold change of Histamine concentration [5] | fold change of Tryptamine concentration [6] | fold change of Tryptamine concentration [7] | fold change of Putrescine concentration [8] | fold change of Putrescine concentration [9] | fold change of Cadaverine concentration [10] | fold change of Cadaverine concentration [11] | fold change of 2-Phenylethylamine concentration [12]
1 | CN(C)CCOC1=Cc2ccccc2Sc2ccc(Cl)cc21 [Zotepine] (20 µM) | 1.11 | 1.07 | 1.05 | 1.34 | 1 (inactive) | 1.01 (inactive) | 0.902 (inactive) | 1.08 (inactive) | 0.99 (inactive) | 1.05 (inactive) | 0.993 (inactive) | 0.924 (inactive)
2 | CC(=O)Oc1c(C)cccc1C(=O)O [Cresopirine] (20 µM) | 1.04 | 0.974 | 1.03 | 0.935 | 0.972 (inactive) | 1.06 (inactive) | 0.962 (inactive) | 0.977 (inactive) | 1.02 (inactive) | 0.998 (inactive) | 1.01 (inactive) | 0.945 (inactive)
3 | O=C(O)c1ccccc1C(=O)Nc1ccc(S(=O)(=O)Nc2nccs2)cc1 [Phthalylsulfathiazole] (20 µM) | 0.901 | 0.981 | 0.96 | 1.09 | 1 (inactive) | 1.1 (inactive) | 0.948 (inactive) | 1.03 (inactive) | 1.01 (inactive) | 1.04 (inactive) | 0.987 (inactive) | 0.919 (inactive)
4 | CC[C@H]1OC(=O)[C@H](C)[C@@H](O[C@H]2C[C@@](C)(OC)[C@@H](O)[C@H](C)O2)[C@H](C)[C@@H](O[C@@H]2O[C@H](C)C[C@H](N(C)C)[C@H]2O)[C@](C)(OC)C[C@@H](C)C(=O)[C@H](C)[C@@H](O)[C@]1(C)O [Clarithromycin] (20 µM) | 0 | 0.665 | 0.941 | 0.257 | 0.636 (inactive) | 0.0515 (active) | 0.11 (active) | 0.434 (inactive) | 0.888 (inactive) | 0.944 (inactive) | 1.03 (inactive) | 0.118 (active)
5 | Nc1c(Br)cc(Br)cc1CN[C@H]1CC[C@H](O)CC1 [Ambroxol hydrochloride] (20 µM) | 0.943 | 1.07 | 0.958 | 0.75 | 1.03 (inactive) | 1.04 (inactive) | 1 (inactive) | 1.05 (inactive) | 1 (inactive) | 1.01 (inactive) | 0.991 (inactive) | 0.985 (inactive)
6 | O=C(CO)[C@@H](O)[C@H](O)[C@@H](CO)O[C@H]1O[C@H](CO)[C@@H](O)[C@H](O)[C@H]1O [Leucrose] (50 µM) | 0.936 | 0.999 | 1.01 | 0.99 | 1.02 (inactive) | 1.03 (inactive) | 0.993 (inactive) | 1.05 (inactive) | 1 (inactive) | 1.02 (inactive) | 0.992 (inactive) | 0.968 (inactive)
7 | COc1ccc([C@@H]2Sc3ccccc3N(CCN(C)C)C(=O)[C@@H]2OC(C)=O)cc1 [Diltiazem hydrochloride] (20 µM) | 1.13 | 1.02 | 0.994 | 1.01 | 1.07 (inactive) | 1.03 (inactive) | 1.01 (inactive) | 0.982 (inactive) | 1.02 (inactive) | 0.985 (inactive) | 0.993 (inactive) | 0.971 (inactive)
8 | Cc1ccc(S(=O)(=O)NC(=O)NN2CCCCCC2)cc1 [Tolazamide] (20 µM) | 0.935 | 1.09 | 1.04 | 1.19 | 0.975 (inactive) | 1.02 (inactive) | 1.14 (inactive) | 1.05 (inactive) | 0.974 (inactive) | 1.02 (inactive) | 1.02 (inactive) | 1.18 (inactive)
9 | C=C1C[C@@]23CC[C@H]4[C@@](C)(CCC[C@@]4(C)C(=O)O[C@@H]4O[C@H](CO)[C@@H](O)[C@H](O)[C@H]4O)[C@@H]2CC[C@]1(O[C@@H]1O[C@H](CO)[C@@H](O)[C@H](O)[C@H]1O[C@@H]1O[C@H](CO)[C@@H](O)[C@H](O)[C@H]1O)C3 [Stevioside] (50 µM) | 0.957 | 1 | 0.995 | 0.976 | 0.984 (inactive) | 0.986 (inactive) | 0.947 (inactive) | 0.989 (inactive) | 0.863 (inactive) | 1.04 (inactive) | 1.1 (inactive) | 0.971 (inactive)
10 | COc1ccc(C[C@@H]2c3cc(OC)c(OC)cc3CC[N@+]2(C)CCC(=O)OCCCCCOC(=O)CC[N@@+]2(C)CCc3cc(OC)c(OC)cc3[C@H]2Cc2ccc(OC)c(OC)c2)cc1OC [Cisatracurium besylate] (20 µM) | 1.4 | 1.01 | 1.05 | 1.01 | 0.758 (inactive) | 1.05 (inactive) | 1.03 (inactive) | 0.918 (inactive) | 0.929 (inactive) | 0.944 (inactive) | 1.07 (inactive) | 1.01 (inactive)
11 | NNCCc1ccccc1 [Phenelzine sulfate] (20 µM) | 0.965 | 0.99 | 1.02 | 1.01 | 1.05 (inactive) | 0.921 (inactive) | 0.995 (inactive) | 1.12 (inactive) | 0.977 (inactive) | 1.04 (inactive) | 1.03 (inactive) | 0.911 (inactive)
12 | O=C(O)COC(=O)Cc1ccccc1Nc1c(Cl)cccc1Cl [Aceclofenac] (20 µM) | 1.1 | 1.11 | 1.14 | 0.993 | 0.97 (inactive) | 0.959 (inactive) | 0.984 (inactive) | 1.08 (inactive) | 1.01 (inactive) | 0.962 (inactive) | 1.01 (inactive) | 1.05 (inactive)
13 | O=C(Cn1ccnc1[N+](=O)[O-])NCCO [Etanidazole] (20 µM) | 0.988 | 1.01 | 1.06 | 0.954 | 0.832 (inactive) | 0.98 (inactive) | 1.28 (active) | 0.91 (inactive) | 1.03 (inactive) | 1.02 (inactive) | 1.11 (inactive) | 1.83 (active)
14 | Nc1ncnc2c1ncn2C1OC(COP(=O)(O)O)C(O)C1O (configuration not stated) [Adenosine 5'-monophosphate monohydrate] (20 µM) | 1.05 | 1.01 | 0.973 | 0.96 | 1.07 (inactive) | 1.01 (inactive) | 1.02 (inactive) | 1.04 (inactive) | 1.02 (inactive) | 0.991 (inactive) | 0.987 (inactive) | 1.01 (inactive)
15 | CCSc1ccc2c(c1)N(CCCN1CCN(C)CC1)c1ccccc1S2 [Thiethylperazine maleate] (20 µM) | 1.26 | 1.05 | 1.17 | 0.847 | 1.01 (inactive) | 0.971 (inactive) | 0.851 (inactive) | 1.07 (inactive) | 1.07 (inactive) | 1.06 (inactive) | 1.05 (inactive) | 0.915 (inactive)
16 | CO[C@@]12[C@H](COC(N)=O)C3=C(C(=O)C(C)=C(N)C3=O)N1C[C@@H]1N[C@@H]12 [Mitomycin C] (20 µM) | 0.678 | 0.0414 | 0.824 | 0.291 | 1.15 (inactive) | 0.394 (active) | 0.153 (active) | 0.663 (inactive) | 0.968 (inactive) | 0.306 (active) | 0.995 (inactive) | 0.15 (active)
17 | Nc1ccc(S(=O)(=O)Nc2ccccn2)cc1 [Sulfapyridine] (20 µM) | 0.891 | 1.06 | 1.04 | 1.03 | 1.05 (inactive) | 0.998 (inactive) | 1.02 (inactive) | 1.01 (inactive) | 1 (inactive) | 0.955 (inactive) | 0.994 (inactive) | 1.03 (inactive)
18 | CC(C)NCC(O)c1ccc(O)c(O)c1 (single isomer, unassigned; (+)) [(+) Isoproterenol-(+)-bitartrate salt] (20 µM) | 1.02 | 1.06 | 0.995 | 1.06 | 1.03 (inactive) | 1.01 (inactive) | 0.989 (inactive) | 0.979 (inactive) | 0.997 (inactive) | 0.976 (inactive) | 0.974 (inactive) | 0.984 (inactive)
19 | CC(C(=O)O)c1ccc(-c2ccccc2)c(F)c1 (configuration not stated) [Flurbiprofen] (20 µM) | 0.961 | 1 | 1 | 1.02 | 1.07 (inactive) | 1.02 (inactive) | 0.937 (inactive) | 1.06 (inactive) | 1.03 (inactive) | 1 (inactive) | 1.01 (inactive) | 0.882 (inactive)
20 | CCCN[C@H]1CCc2nc(N)sc2C1 [Pramipexole dihydrochloride] (20 µM) | 0.931 | 0.975 | 1.01 | 1.01 | 1.05 (inactive) | 0.946 (inactive) | 0.974 (inactive) | 0.977 (inactive) | 1.05 (inactive) | 0.98 (inactive) | 1.01 (inactive) | 0.923 (inactive)
21 | C[C@@H](O)[C@H]1C(=O)N2C(C(=O)O)=C(SCCNC=N)C[C@H]12 [Imipenem] (20 µM) | 0.318 | 1.08 | 0.85 | 0.0868 | 0.772 (inactive) | 0.0417 (active) | 0.0408 (active) | 0.971 (inactive) | 1.03 (inactive) | 1.65 (active) | 1 (inactive) | 0.0463 (active)
